The values that follow come from ChEMBL document CHEMBL3988442, “University of Dundee, Small-Polar-MMV Screening Library” (2021).

Common to all, as to set-up: scale not given: direction of the effect not stated beside the values
Assay [1] addresses Protein translocase subunit SecA (Escherichia coli (strain K12)) (UniProt P10408). The assay is described as follows: Assay to Identify E. coli SecA ATPase Inhibitors. The class given is functional. The following applies: 30 µM.
In assay [2] the target is T1, Ubiquitin-activating enzyme e1, putative (Leishmania donovani (strain BPK282A1)) (UniProt E9BSI1).
T1 sequence (whole entry): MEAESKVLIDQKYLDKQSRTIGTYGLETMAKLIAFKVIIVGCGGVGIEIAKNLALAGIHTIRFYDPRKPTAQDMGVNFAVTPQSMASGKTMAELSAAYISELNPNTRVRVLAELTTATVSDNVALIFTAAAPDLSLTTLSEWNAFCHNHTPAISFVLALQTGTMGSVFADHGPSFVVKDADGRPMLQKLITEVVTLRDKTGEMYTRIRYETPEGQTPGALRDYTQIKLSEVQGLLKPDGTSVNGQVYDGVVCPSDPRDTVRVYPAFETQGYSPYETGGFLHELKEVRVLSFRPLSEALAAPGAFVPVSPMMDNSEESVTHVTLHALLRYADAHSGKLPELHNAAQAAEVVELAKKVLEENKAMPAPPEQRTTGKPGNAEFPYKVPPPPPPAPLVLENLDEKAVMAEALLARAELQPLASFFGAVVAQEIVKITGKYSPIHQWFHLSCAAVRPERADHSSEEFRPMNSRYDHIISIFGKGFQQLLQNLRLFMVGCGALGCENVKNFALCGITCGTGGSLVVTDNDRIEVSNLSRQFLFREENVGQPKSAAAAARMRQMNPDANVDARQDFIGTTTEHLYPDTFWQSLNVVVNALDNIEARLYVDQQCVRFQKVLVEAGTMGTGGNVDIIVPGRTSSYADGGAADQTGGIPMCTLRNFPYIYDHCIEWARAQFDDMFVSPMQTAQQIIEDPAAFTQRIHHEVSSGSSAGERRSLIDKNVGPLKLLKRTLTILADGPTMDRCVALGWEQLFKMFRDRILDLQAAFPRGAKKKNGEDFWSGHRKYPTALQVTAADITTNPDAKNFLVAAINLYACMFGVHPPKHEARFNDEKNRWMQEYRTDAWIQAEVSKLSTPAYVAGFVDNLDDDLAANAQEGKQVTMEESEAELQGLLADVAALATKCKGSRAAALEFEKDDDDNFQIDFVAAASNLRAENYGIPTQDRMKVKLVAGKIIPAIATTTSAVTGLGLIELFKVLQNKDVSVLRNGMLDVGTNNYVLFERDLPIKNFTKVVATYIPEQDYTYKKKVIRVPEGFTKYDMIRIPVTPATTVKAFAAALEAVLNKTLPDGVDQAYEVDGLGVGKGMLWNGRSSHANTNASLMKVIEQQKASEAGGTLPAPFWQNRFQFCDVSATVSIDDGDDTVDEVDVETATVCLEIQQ
Nature of the assay: Leishmania donovani Ubiquitin Activating Enzyme (LdE1). The note with it: 30 µM. The class given is functional.

Assay [3] addresses AMP-activated protein kinase, AMPK (Homo sapiens) (UniProt P54646+O43741+P54619+Q9UGJ0+Q9Y478+Q13131+Q9UGI9). Nature of the assay: AMP-dependent Kinase enzyme assay. An in vitro enzyme assay that detects ADP turnover that is directly proportional to AMPK activity. This uses naive AMPK that is activated during the assay with MK-8722. The class given is functional. The note with it: 30 µM.

Assay [4] has as its target Sialic acid-binding Ig-like lectin 9 (Homo sapiens) (UniProt Q9Y336). The assay is described as follows: Hs-Siglec9 ALPHAscreen SOP 20170721. The following applies: 10 µM.
Another assay has as its system Trypanosoma cruzi. The assay is described as follows: Trypanosoma cruzi phosphomannomutase and mannose-1-phosphate guanylyltransferase assay. The class given is functional. The note with it: 10 µM.
In assay [5] the target is T2, Arginase-2, mitochondrial (Homo sapiens) (UniProt P78540).
T2 sequence (whole entry): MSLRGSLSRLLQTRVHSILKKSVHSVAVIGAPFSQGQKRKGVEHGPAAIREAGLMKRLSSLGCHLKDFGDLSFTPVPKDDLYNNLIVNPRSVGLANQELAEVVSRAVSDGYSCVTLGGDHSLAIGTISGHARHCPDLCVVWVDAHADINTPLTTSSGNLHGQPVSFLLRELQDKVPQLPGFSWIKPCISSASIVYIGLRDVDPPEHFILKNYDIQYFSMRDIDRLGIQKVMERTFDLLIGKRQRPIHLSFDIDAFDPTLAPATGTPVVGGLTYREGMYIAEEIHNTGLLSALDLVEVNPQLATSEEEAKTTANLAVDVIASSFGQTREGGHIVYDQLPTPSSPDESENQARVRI
The assay is described as follows: in vitro enzyme assay to detect the production of urea directly proportional to the activity of Arginase II. Note: in the data most compounds retested in dose-response had high values. The class given is functional. The note with it: 33.3 µM.

The target of assay [6] is T3, Proteasome subunit beta (Trypanosoma cruzi) (UniProt O96673).
T3 sequence (whole entry): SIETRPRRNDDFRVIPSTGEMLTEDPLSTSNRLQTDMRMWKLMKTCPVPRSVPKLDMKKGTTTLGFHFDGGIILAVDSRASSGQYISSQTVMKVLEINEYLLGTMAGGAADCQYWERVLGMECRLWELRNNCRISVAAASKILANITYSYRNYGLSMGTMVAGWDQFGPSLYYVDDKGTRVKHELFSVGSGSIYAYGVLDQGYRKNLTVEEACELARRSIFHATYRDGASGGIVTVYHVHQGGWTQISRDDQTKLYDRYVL
Nature of the assay: Trypanosoma cruzi proteasome chymotrypsin-like activity (TcProtChymo) assay. Note: in the data most compounds retested in dose-response had high values. The class given is functional. The note with it: 9.37 µM.

The next assay is filed under the species Homo sapiens. Nature of the assay: To identify inhibition of the IFN signalling (Jak-Stat) pathway via expression of an eGFP reporter gene under the control of an IFN-stimulated response element (ISRE) containing MxA promoter. The note with it: 30 µM. The class given is functional.
The target of assay [7] is T4, Tyrosyl-tRNA synthetase, putative (Trypanosoma cruzi (strain CL Brener)) (UniProt Q4DSP6).
T4 sequence (whole entry): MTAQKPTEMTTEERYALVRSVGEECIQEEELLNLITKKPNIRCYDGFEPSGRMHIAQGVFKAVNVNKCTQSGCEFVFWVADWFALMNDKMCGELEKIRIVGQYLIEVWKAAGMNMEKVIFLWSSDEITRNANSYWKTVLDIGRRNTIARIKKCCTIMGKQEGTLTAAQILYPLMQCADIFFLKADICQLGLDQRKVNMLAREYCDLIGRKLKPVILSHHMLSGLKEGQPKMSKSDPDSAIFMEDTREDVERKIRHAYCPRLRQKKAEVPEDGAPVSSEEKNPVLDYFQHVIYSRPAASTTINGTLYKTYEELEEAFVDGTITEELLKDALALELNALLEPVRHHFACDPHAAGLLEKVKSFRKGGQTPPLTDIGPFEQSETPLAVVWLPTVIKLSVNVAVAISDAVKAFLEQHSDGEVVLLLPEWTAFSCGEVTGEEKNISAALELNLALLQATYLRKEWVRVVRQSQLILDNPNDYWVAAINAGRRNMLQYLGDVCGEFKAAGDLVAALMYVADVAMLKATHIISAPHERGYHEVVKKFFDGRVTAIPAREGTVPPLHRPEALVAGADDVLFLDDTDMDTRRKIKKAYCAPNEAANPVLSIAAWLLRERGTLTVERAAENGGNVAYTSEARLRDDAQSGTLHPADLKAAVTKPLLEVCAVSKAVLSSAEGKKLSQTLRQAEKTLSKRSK
Nature of the assay: Trypanosoma cruzi tyrosyl tRNA synthetase (TcYRS) _High Tyrosine SOP. Note: in the data most compounds retested in dose-response had high values. The class given is functional. The following applies: 30 µM.

For assay [8], the target named is T4, Tyrosyl-tRNA synthetase, putative (Trypanosoma cruzi (strain CL Brener)). Nature of the assay: Trypanosoma cruzi tyrosyl tRNA synthetase (TcYRS) SOP. The class given is functional. The note with it: 30 µM.
Assay [9] addresses Chromo domain-containing protein 1 (Saccharomyces cerevisiae (strain ATCC 204508 / S288c) (Baker's yeast)) (UniProt P32657). The assay is described as follows: ScCHD-1 Enzyme Inhibition Assay. Note: in the data most compounds retested in dose-response had high values. The note with it: 30 µM. The class given is functional.

For some of these results: Measured potencies and affinities stand elsewhere.

Sequence of Sialic acid-binding Ig-like lectin 9 (Homo sapiens) (Q9Y336 whole entry): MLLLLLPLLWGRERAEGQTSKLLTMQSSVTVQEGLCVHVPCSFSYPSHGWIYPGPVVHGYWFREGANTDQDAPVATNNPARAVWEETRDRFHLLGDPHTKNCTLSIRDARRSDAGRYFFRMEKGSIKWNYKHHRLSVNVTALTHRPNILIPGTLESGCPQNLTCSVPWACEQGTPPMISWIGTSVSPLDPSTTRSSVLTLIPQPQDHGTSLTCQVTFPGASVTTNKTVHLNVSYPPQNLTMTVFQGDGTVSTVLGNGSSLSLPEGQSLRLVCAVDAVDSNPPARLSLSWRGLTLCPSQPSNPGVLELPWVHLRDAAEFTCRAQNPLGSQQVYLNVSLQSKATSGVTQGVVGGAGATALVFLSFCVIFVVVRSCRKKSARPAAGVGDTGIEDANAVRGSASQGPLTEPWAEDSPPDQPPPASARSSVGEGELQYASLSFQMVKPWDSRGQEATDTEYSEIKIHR
Sequence of Chromo domain-containing protein 1 (Saccharomyces cerevisiae (strain ATCC 204508 / S288c) (Baker's yeast)) (P32657 whole entry, the tested form may be a part): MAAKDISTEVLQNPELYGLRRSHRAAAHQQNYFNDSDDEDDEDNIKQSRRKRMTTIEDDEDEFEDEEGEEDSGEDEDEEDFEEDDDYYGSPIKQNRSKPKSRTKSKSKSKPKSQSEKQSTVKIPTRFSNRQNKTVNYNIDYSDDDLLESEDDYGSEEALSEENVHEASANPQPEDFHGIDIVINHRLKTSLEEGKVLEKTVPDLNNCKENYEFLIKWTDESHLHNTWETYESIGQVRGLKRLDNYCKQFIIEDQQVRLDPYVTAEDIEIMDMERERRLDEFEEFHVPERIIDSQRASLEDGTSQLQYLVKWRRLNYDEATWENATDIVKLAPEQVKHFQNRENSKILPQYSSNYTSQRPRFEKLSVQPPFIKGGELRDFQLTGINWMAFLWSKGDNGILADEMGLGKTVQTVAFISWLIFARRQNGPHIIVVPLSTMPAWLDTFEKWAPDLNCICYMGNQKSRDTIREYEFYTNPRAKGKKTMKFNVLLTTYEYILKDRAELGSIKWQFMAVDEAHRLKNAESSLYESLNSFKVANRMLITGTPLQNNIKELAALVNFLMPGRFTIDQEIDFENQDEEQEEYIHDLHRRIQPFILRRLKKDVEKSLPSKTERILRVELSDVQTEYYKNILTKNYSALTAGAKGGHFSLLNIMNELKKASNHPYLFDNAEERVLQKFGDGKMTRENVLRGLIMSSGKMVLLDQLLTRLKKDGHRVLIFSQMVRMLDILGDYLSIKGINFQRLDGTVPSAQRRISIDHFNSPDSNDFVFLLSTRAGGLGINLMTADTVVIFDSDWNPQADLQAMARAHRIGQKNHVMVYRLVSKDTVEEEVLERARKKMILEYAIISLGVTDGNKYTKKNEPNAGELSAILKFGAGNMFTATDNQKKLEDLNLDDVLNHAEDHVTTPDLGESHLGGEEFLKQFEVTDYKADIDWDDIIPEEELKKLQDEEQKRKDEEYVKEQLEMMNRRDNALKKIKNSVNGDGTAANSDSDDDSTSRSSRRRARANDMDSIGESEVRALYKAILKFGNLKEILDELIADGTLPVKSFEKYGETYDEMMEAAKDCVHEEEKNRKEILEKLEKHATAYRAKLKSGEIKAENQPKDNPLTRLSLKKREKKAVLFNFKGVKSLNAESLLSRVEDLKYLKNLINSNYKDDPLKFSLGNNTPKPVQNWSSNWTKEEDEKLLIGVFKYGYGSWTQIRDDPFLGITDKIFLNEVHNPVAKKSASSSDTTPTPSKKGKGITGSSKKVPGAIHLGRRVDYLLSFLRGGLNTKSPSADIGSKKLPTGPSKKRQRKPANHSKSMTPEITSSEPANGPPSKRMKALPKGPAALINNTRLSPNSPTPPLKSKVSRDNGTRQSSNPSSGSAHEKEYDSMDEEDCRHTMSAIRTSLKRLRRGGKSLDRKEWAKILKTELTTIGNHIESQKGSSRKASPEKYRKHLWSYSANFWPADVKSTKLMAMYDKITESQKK
Sequence of Protein translocase subunit SecA (Escherichia coli (strain K12)) (P10408 whole entry): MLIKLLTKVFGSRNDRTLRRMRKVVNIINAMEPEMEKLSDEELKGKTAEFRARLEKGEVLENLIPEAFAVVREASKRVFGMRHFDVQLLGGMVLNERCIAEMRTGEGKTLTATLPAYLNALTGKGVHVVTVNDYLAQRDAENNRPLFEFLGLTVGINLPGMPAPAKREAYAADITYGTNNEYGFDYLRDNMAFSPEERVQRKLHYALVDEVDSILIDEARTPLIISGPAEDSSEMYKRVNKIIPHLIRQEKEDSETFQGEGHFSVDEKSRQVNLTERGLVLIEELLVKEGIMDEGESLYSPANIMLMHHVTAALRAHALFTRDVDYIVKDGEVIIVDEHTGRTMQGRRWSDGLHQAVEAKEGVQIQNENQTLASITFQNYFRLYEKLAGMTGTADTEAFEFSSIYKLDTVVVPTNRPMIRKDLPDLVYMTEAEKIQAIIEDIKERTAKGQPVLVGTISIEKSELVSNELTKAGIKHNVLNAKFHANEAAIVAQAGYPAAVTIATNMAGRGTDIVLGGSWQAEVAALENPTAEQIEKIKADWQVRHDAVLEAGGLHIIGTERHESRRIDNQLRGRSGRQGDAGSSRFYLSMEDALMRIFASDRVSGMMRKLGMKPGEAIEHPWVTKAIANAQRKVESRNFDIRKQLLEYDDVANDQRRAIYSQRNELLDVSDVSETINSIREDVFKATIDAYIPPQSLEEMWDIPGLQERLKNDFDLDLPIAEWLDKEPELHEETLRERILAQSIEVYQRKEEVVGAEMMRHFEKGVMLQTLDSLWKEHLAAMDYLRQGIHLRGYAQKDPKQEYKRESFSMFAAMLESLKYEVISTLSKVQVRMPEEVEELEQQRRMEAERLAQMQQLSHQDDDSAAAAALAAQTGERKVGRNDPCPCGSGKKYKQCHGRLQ

Consider `Cc1nc(C)n(CC2CCCCN2CC(=O)N(C)Cc2ccco2)n1` (stereo unspecified), for which the Percent Effect in assay [1] is -1.21%; in assay [2], 0%; in [3], 13.5%; in assay [4], 5.38%; with Trypanosoma cruzi, 2.45%; in assay [5] it was 0.21%. Further, the Percent Effect is 11.9% in assay [6]; 5.11% in the assay listed under Homo sapiens; 0% in [7]; -2.35% in [8]; -7.89% in [9].

As for `Cc1cc(N2CCN(Cc3ccc(C)o3)CC2)cc(C)n1`, the Percent Effect is -4.6% in [1]; 5.33% in assay [2]; -0.471% in assay [3]; 15% in [4]; 1.46% with Trypanosoma cruzi; 2.08% in [5]. Besides, the Percent Effect in [6] was 20.2%; in the assay filed under Homo sapiens, 2.05%; in assay [7], 8.2%; in assay [8], 16.1%; in [9], -6.19%.

Regarding `CN(C)C(=O)N1CCN(Cc2ccccc2)[C@@H]2CS(=O)(=O)C[C@@H]21`, the Percent Effect in assay [1] is -0.429%; in assay [2], 2.7%; in [3] it was -4.73%; in [4], 3.84%; in the assay with Trypanosoma cruzi it was 4.25%; in assay [5], -1.43%. The Percent Effect in [6] is 10.9%; in the assay listed under Homo sapiens, 4.04%; in assay [7] it was 7.94%; in assay [8], 17.1%; in assay [9], -3.7%.

As for `Cc1ccc(CN2CC3(CCN(C(=O)c4cscn4)C3)C2)s1`, the Percent Effect in [1] is 1.32%; in assay [2], 0%; in assay [3], 1.31%; in [4] it was 11.8%; in the assay on Trypanosoma cruzi, -2.98%; in assay [5] it was 3.19%. The Percent Effect in assay [6] is 9.85%; in the assay filed under Homo sapiens, -1.49%; in [7], 7.29%; in [8] it was -1.24%; in assay [9], -1.23%.

For `N#CC1(C(=O)N2CCN(Cc3ccon3)CC2)CCC1`, the Percent Effect is -1.32% in assay [1]; 5.06% in assay [2]; 1.56% in assay [3]; 6.56% in [4]; -7.84% in the assay on Trypanosoma cruzi; 9.89% in assay [5]. Further, the Percent Effect in assay [6] is 1.56%; in the assay filed under Homo sapiens, 23.8%; in assay [7], 0.493%; in assay [8], 1.27%; in [9], -3.39%.

In the case of `Cc1nc(C2CCCN(C(=O)c3sccc3C3CC3)C2)no1` (stereo unspecified), the Percent Effect in assay [1] is -1.32%; in [2], -1.39%; in assay [3], -29%; in [4] it was -2.96%; in the assay with Trypanosoma cruzi, -0.486%; in assay [5], -0.442%. For the same molecule, the Percent Effect in assay [6] was 11.9%; in the assay filed under Homo sapiens, 5.93%; in assay [7], 0%; in [8] it was 0%; in assay [9], -0.247%.

Turning to `CN(C(=O)c1cccc2[nH]ncc12)C1CCN(c2ccccn2)CC1`, the Percent Effect in [1] is -8.48%; in [2] it was 7.79%; in [3] it was -0.81%; in assay [4] it was -5.52%; in the assay on Trypanosoma cruzi it was -4.6%; in assay [5], -3.16%. Besides, the Percent Effect in assay [6] was -4.12%; in the assay filed under Homo sapiens, 30.5%; in [7], 0.952%; in [8] it was 2.35%; in [9] it was -18.1%.

As to `COc1ccccc1CC1CCCN(CCC#N)C1` (stereo unspecified), the Percent Effect in assay [1] was -3.04%; in assay [2] it was 5.2%; in assay [3], -0.847%; in assay [4], 2.02%; with Trypanosoma cruzi, 3.82%; in assay [5] it was 4.42%. Also, the Percent Effect in assay [6] was -6.39%; in the assay filed under Homo sapiens, 8.44%; in [7], 2.86%; in [8], 11.8%; in [9] it was -9.24%.

Take `Cc1nc(C)n(CC2CN(c3ccc(C#N)cn3)CCO2)n1` (stereo unspecified): the Percent Effect in assay [1] is -4.11%; in assay [2], 10.5%; in assay [3], -4.42%; in [4] it was 10.3%; with Trypanosoma cruzi, 5.88%; in assay [5], 1.44%. Also, the Percent Effect in assay [6] is 6.51%; in the assay listed under Homo sapiens it was -2.74%; in [7], 6.4%; in [8], 18.5%; in [9], -3.17%.

For `Nc1nccc(N2CCCC(CO)(CCOc3ccccc3)C2)n1` (stereo unspecified), the Percent Effect was -4.62% in assay [1]; 2.6% in assay [2]; -0.596% in assay [3]; 19% in assay [4]; 8.75% in the assay on Trypanosoma cruzi; -13.8% in assay [5]. Moreover, the Percent Effect in [6] is 15.3%; in the assay filed under Homo sapiens it was 41.9%; in [7] it was 7.53%; in assay [8], 13.6%; in [9], -3.14%.

With `CCC(C)(NCC(=O)N(c1ccccc1)C(C)C)c1nc(C)cs1` (stereo unspecified), the Percent Effect in [1] was 1.71%; in assay [2] it was 8.11%; in assay [3], -12.9%; in assay [4] it was 3.16%; with Trypanosoma cruzi it was 1.27%; in assay [5], 7.2%. Further, the Percent Effect in assay [6] is 7.3%; in the assay filed under Homo sapiens it was -1.37%; in assay [7] it was 4.3%; in [8], 13.6%; in assay [9], -8.52%.
